Reference: PubChem BioAssay AID1159580 (chemical genetic matrix, 2015)
Among all 5,500 compounds or so, about 2,000 (36%) were called active. Another 18% or so got no clear call; they are omitted. Some of the results follow. Values without a mark were called inactive. Rule as the data show it: active = normalized growth mostly below about 0.91 (no sharp cut-off); inconclusive = no clear call, values can overlap the other calls; inactive = mostly above about 0.92.

Assay: chemical genetic growth profiling, strain panel (AID 1159580);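 also: tested at 20 µM; growth read once vehicle control cultures reached saturation at 30 °C; 1 = growth at the plate median or of vehicle wells; lower values mean less growth of the strain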
Details: growth OD
[1] = S. cerevisiae deletion strains, locus YAR019C, strain CDC15, stronger effect = lower value
[2] = S. cerevisiae deletion strains, locus YBL105C, strain PKC1, stronger effect = lower value
[3] = S. cerevisiae deletion strains, locus YBR135W, strain CKS1, stronger effect = lower value
[4] = S. cerevisiae deletion strains, locus YBR136W, strain MEC1, stronger effect = lower value
[5] = S. cerevisiae deletion strains, locus YBR160W, strain CDC28, stronger effect = lower value
[6] = S. cerevisiae deletion strains, locus YDL017W, strain CDC7, stronger effect = lower value
[7] = S. cerevisiae deletion strains, locus YDL028C, strain MPS1, stronger effect = lower value
[8] = S. cerevisiae deletion strains, locus YDL101C, strain DUN1, stronger effect = lower value
[9] = S. cerevisiae deletion strains, locus YDL108W, strain KIN28, stronger effect = lower value
[10] = S. cerevisiae deletion strains, locus YDL132W, strain cdc53, stronger effect = lower value
[11] = S. cerevisiae deletion strains, locus YDL214C, strain PRR2, stronger effect = lower value
[12] = S. cerevisiae deletion strains, locus YDR052C, strain DBF4, stronger effect = lower value
[13] = S. cerevisiae deletion strains, locus YDR054C, strain cdc34, stronger effect = lower value
[14] = S. cerevisiae deletion strains, locus YDR226W, strain ADK1, stronger effect = lower value
[15] = S. cerevisiae deletion strains, locus YDR477W, strain SNF1, stronger effect = lower value
[16] = S. cerevisiae deletion strains, locus YER123W, strain YCK3, stronger effect = lower value
[17] = S. cerevisiae deletion strains, locus YER133W, strain GLC7, stronger effect = lower value
[18] = S. cerevisiae deletion strains, locus YFL009W, strain cdc4, stronger effect = lower value
[19] = S. cerevisiae deletion strains, locus YFL029C, strain CAK1, stronger effect = lower value
[20] = S. cerevisiae deletion strains, locus YFR003C, strain YPI1, stronger effect = lower value
[21] = S. cerevisiae deletion strains, locus YFR019W, strain FAB1, stronger effect = lower value
[22] = S. cerevisiae deletion strains, locus YFR028C, strain CDC14, stronger effect = lower value
[23] = S. cerevisiae deletion strains, locus YGR040W, strain KSS1, stronger effect = lower value
[24] = S. cerevisiae deletion strains, locus YGR052W, strain FMP48, stronger effect = lower value
[25] = S. cerevisiae deletion strains, locus YGR092W, strain DBF2, stronger effect = lower value
[26] = S. cerevisiae deletion strains, locus YHR030C, strain SLT2, stronger effect = lower value
[27] = S. cerevisiae deletion strains, locus YHR079C, strain IRE1, stronger effect = lower value
[28] = S. cerevisiae deletion strains, locus YHR082C, strain KSP1, stronger effect = lower value
[29] = S. cerevisiae deletion strains, locus YHR205W, strain SCH9, stronger effect = lower value
[30] = S. cerevisiae deletion strains, locus YIL147C, strain SLN1, stronger effect = lower value
[31] = S. cerevisiae deletion strains, locus YJL095W, strain BCK1, stronger effect = lower value
[32] = S. cerevisiae deletion strains, locus YJL128C, strain PBS2, stronger effect = lower value
[33] = S. cerevisiae deletion strains, locus YJL157C, strain FAR1, stronger effect = lower value
[34] = S. cerevisiae deletion strains, locus YJR016C, strain ILV3, stronger effect = lower value
[35] = S. cerevisiae deletion strains, locus YJR066W, strain TOR1 (second series), stronger effect = lower value
[36] = S. cerevisiae deletion strains, locus YJR066W, strain TOR1, stronger effect = lower value
[37] = S. cerevisiae deletion strains, locus YKL048C, strain ELM1, stronger effect = lower value
[38] = S. cerevisiae deletion strains, locus YKL067W, strain YNK1, stronger effect = lower value
[39] = S. cerevisiae deletion strains, locus YKL101W, strain HSL1, stronger effect = lower value
[40] = S. cerevisiae deletion strains, locus YKL193C, strain SDS22, stronger effect = lower value
[41] = S. cerevisiae deletion strains, locus YKL203C, strain TOR2, stronger effect = lower value
[42] = S. cerevisiae deletion strains, locus YLR113W, strain HOG1, stronger effect = lower value
[43] = S. cerevisiae deletion strains, locus YLR133W, strain CKI1, stronger effect = lower value
[44] = S. cerevisiae deletion strains, locus YLR403W, strain SFP1, stronger effect = lower value
[45] = S. cerevisiae deletion strains, locus YML070W, strain DAK1, stronger effect = lower value
[46] = S. cerevisiae deletion strains, locus YMR001C, strain CDC5, stronger effect = lower value
[47] = S. cerevisiae deletion strains, locus YMR205C, strain PFK2 (second series), stronger effect = lower value
[48] = S. cerevisiae deletion strains, locus YMR277W, strain FCP1, stronger effect = lower value
[49] = S. cerevisiae deletion strains, locus YNL006W, strain LST8, stronger effect = lower value
[50] = S. cerevisiae deletion strains, locus YNL020C, strain ARK1, stronger effect = lower value
[51] = S. cerevisiae deletion strains, locus YNL161W, strain CBK1, stronger effect = lower value
[52] = S. cerevisiae deletion strains, locus YNL183C, strain NPR1, stronger effect = lower value
[53] = S. cerevisiae deletion strains, locus YNL207W, strain RIO2, stronger effect = lower value
[54] = S. cerevisiae deletion strains, locus YNL222W, strain SSU72, stronger effect = lower value
[55] = S. cerevisiae deletion strains, locus YNL307C, strain MCK1 (second series), stronger effect = lower value
[56] = S. cerevisiae deletion strains, locus YOL078W, strain AVO1, stronger effect = lower value
[57] = S. cerevisiae deletion strains, locus YOL136C, strain PFK27, stronger effect = lower value
[58] = S. cerevisiae deletion strains, locus YOR061W, strain CKA2, stronger effect = lower value
[59] = S. cerevisiae deletion strains, locus YOR119C, strain RIO1, stronger effect = lower value
[60] = S. cerevisiae deletion strains, locus YOR231W, strain MKK1, stronger effect = lower value
[61] = S. cerevisiae deletion strains, locus YOR329C, strain SCD5, stronger effect = lower value
[62] = S. cerevisiae deletion strains, locus YPL031C, strain PHO85, stronger effect = lower value
[63] = S. cerevisiae deletion strains, locus YPL153C, strain RAD53, stronger effect = lower value
[64] = S. cerevisiae deletion strains, locus YPL204W, strain HRR25, stronger effect = lower value
[65] = S. cerevisiae deletion strains, locus YPL209C, strain IPL1, stronger effect = lower value
[66] = S. cerevisiae deletion strains, locus YPL256C, strain CLN2, stronger effect = lower value
[67] = S. cerevisiae deletion strains, locus YPR025C, strain CCL1, stronger effect = lower value
[68] = S. cerevisiae deletion strains, locus YPR106W, strain ISR1, stronger effect = lower value
[69] = S. cerevisiae deletion strains, locus YPR111W, strain DBF20, stronger effect = lower value
[70] = S. cerevisiae deletion strains, strain NNK1, stronger effect = lower value
[71] = S. cerevisiae deletion strains, strain TSCII, stronger effect = lower value

Cc1c(-c2ccnn2C(=O)c2ccco2)cnn1-c1ccccc1
normalized growth [1]: 0.954
normalized growth [2]: 0.957
normalized growth [3]: 0.958
normalized growth [4]: 0.954
normalized growth [5]: 0.957
normalized growth [6]: 0.964
normalized growth [7]: 0.93
normalized growth [8]: 0.978
normalized growth [9]: 0.954
normalized growth [10]: 0.953
normalized growth [11]: 0.904
normalized growth [12]: 0.982
normalized growth [13]: 0.952
normalized growth [14]: 0.953
normalized growth [15]: 0.861
normalized growth [16]: 0.925
normalized growth [17]: 0.915
normalized growth [18]: 0.936
normalized growth [19]: 0.954
normalized growth [20]: 0.959
normalized growth [21]: 0.945
normalized growth [22]: 0.94
normalized growth [23]: 0.872
normalized growth [24]: 0.966
normalized growth [25]: 0.917
normalized growth [26]: 0.739 (active)
normalized growth [27]: 0.909
normalized growth [28]: 0.953
normalized growth [29]: 0.909
normalized growth [30]: 0.958
normalized growth [31]: 0.842
normalized growth [32]: 0.908
normalized growth [33]: 0.916
normalized growth [34]: 0.962
normalized growth [35]: 0.828
normalized growth [36]: 0.89
normalized growth [37]: 0.972
normalized growth [38]: 0.908
normalized growth [39]: 0.894
normalized growth [40]: 0.959
normalized growth [41]: 0.965
normalized growth [42]: 0.799 (active)
normalized growth [43]: 0.917
normalized growth [44]: 0.873
normalized growth [45]: 0.895
normalized growth [46]: 0.953
normalized growth [47]: 0.939
normalized growth [48]: 0.938
normalized growth [49]: 0.953
normalized growth [50]: 0.931
normalized growth [51]: 0.974
normalized growth [52]: 0.953
normalized growth [53]: 0.958
normalized growth [54]: 0.943
normalized growth [55]: 0.894
normalized growth [56]: 0.958
normalized growth [57]: 0.898
normalized growth [58]: 0.909
normalized growth [59]: 0.919
normalized growth [60]: 0.885
normalized growth [61]: 0.974
normalized growth [62]: 0.858
normalized growth [63]: 0.873
normalized growth [64]: 0.851
normalized growth [65]: 0.969
normalized growth [66]: 0.825 (active)
normalized growth [67]: 0.957
normalized growth [68]: 0.957
normalized growth [69]: 0.917
normalized growth [70]: 0.964
normalized growth [71]: 0.94

Cc1c(C(=O)N(Cc2ccccc2)Cc2cccs2)cnn1-c1ccc(Cl)cc1
normalized growth [1]: 0.992
normalized growth [2]: 0.989
normalized growth [3]: 0.984
normalized growth [4]: 0.981
normalized growth [5]: 0.981
normalized growth [6]: 0.998
normalized growth [7]: 0.985
normalized growth [8]: 0.99
normalized growth [9]: 0.985
normalized growth [10]: 0.976
normalized growth [11]: 0.947
normalized growth [12]: 1
normalized growth [13]: 0.987
normalized growth [14]: 0.996
normalized growth [15]: 0.946
normalized growth [16]: 0.94
normalized growth [17]: 0.957
normalized growth [18]: 0.986
normalized growth [19]: 0.988
normalized growth [20]: 0.99
normalized growth [21]: 0.963
normalized growth [22]: 0.981
normalized growth [23]: 0.938
normalized growth [24]: 1.03
normalized growth [25]: 0.967
normalized growth [26]: 0.934
normalized growth [27]: 0.953
normalized growth [28]: 1.03
normalized growth [29]: 0.919
normalized growth [30]: 0.997
normalized growth [31]: 0.945
normalized growth [32]: 0.967
normalized growth [33]: 0.935
normalized growth [34]: 0.982
normalized growth [35]: 0.883
normalized growth [36]: 1.02
normalized growth [37]: 0.97
normalized growth [38]: 0.968
normalized growth [39]: 0.94
normalized growth [40]: 0.982
normalized growth [41]: 0.997
normalized growth [42]: 0.925
normalized growth [43]: 0.936
normalized growth [44]: 0.915
normalized growth [45]: 0.926
normalized growth [46]: 0.987
normalized growth [47]: 0.944
normalized growth [48]: 0.989
normalized growth [49]: 1.01
normalized growth [50]: 0.945
normalized growth [51]: 0.995
normalized growth [52]: 0.995
normalized growth [53]: 0.989
normalized growth [54]: 0.99
normalized growth [55]: 0.95
normalized growth [56]: 0.989
normalized growth [57]: 0.926
normalized growth [58]: 0.95
normalized growth [59]: 1
normalized growth [60]: 0.888
normalized growth [61]: 0.99
normalized growth [62]: 0.962
normalized growth [63]: 0.926
normalized growth [64]: 0.931
normalized growth [65]: 0.988
normalized growth [66]: 0.922
normalized growth [67]: 0.99
normalized growth [68]: 0.974
normalized growth [69]: 0.972
normalized growth [70]: 0.986
normalized growth [71]: 0.973

CC(=O)c1cnn(-c2ccccc2)c1C
normalized growth (S. cerevisiae deletion strains, locus YAL013W, strain DEP1, stronger effect = lower value): 0.979
normalized growth (S. cerevisiae deletion strains, locus YBR229C, strain ROT2, stronger effect = lower value): 0.984
normalized growth (S. cerevisiae deletion strains, locus YCL061C, strain MRC1, stronger effect = lower value): 0.992
normalized growth [8]: 0.985
normalized growth (S. cerevisiae deletion strains, locus YDL134C, strain PPH21, stronger effect = lower value): 1.01
normalized growth (S. cerevisiae deletion strains, locus YDR150W, strain NUM1, stronger effect = lower value): 0.925
normalized growth (S. cerevisiae deletion strains, locus YEL061C, strain CIN8, stronger effect = lower value): 1
normalized growth (S. cerevisiae deletion strains, locus YGR078C, strain PAC10, stronger effect = lower value): 0.995
normalized growth [26]: 0.945
normalized growth (S. cerevisiae deletion strains, locus YHR087W, strain rtc3, stronger effect = lower value): 0.99
normalized growth (S. cerevisiae deletion strains, locus YJR043C, strain POL32, stronger effect = lower value): 0.994
normalized growth (S. cerevisiae deletion strains, locus YJR075W, strain HOC1, stronger effect = lower value): 1
normalized growth (S. cerevisiae deletion strains, locus YLR039C, strain RIC1, stronger effect = lower value): 1
normalized growth (S. cerevisiae deletion strains, locus YLR058C, strain SHM2 (second series), stronger effect = lower value): 0.998
normalized growth (S. cerevisiae deletion strains, locus YLR085C, strain ARP6, stronger effect = lower value): 0.963
normalized growth (S. cerevisiae deletion strains, locus YLR262C, strain YPT6, stronger effect = lower value): 1.01
normalized growth (S. cerevisiae deletion strains, locus YML094W, strain GIM5, stronger effect = lower value): 0.948
normalized growth (S. cerevisiae deletion strains, locus YMR219W, strain ESC1, stronger effect = lower value): 0.997
normalized growth (S. cerevisiae deletion strains, locus YMR263W, strain SAP30, stronger effect = lower value): 0.922
normalized growth (S. cerevisiae deletion strains, locus YMR307W, strain GAS1, stronger effect = lower value): 0.957
normalized growth (S. cerevisiae deletion strains, locus YNL153C, strain GIM3, stronger effect = lower value): 0.981
normalized growth (S. cerevisiae deletion strains, locus YNL298W, strain CLA4 (second series), stronger effect = lower value): 1
normalized growth (S. cerevisiae deletion strains, locus YNL322C, strain KRE1, stronger effect = lower value): 0.997
normalized growth (S. cerevisiae deletion strains, locus YNR030W, strain Alg12, stronger effect = lower value): 1
normalized growth (S. cerevisiae deletion strains, locus YOL006C, strain TOP1, stronger effect = lower value): 0.983
normalized growth (S. cerevisiae deletion strains, locus YPL055C, strain LGE1, stronger effect = lower value): 0.848
normalized growth (S. cerevisiae deletion strains, locus YPL241C, strain CIN2, stronger effect = lower value): 0.984
normalized growth (S. cerevisiae deletion strains, locus YPR135W, strain CTF4, stronger effect = lower value): 0.944
normalized growth (S. cerevisiae strains, strain wild type, stronger effect = lower value): 0.997
